Test results reported in PubChem BioAssay (NCI).
About 83,000 compounds went through this panel and 20% of them were active in at least one assay; those are over-represented in the sample as a whole.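 Note: values are percent growth. 100 is the growth of untreated cells, values between 100 and 0 indicate rising inhibition; between -100 and 0 indicates cell death.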 A number with no mark means an inactive call. Active and inactive are the calls of the source. How the source made its calls: active means growth percent below 10; inactive means the rest.

Experiments:
Test in all cases: NCI-60 one-dose screen, 48 h (100 = growth as untreated, 0 = no growth, -100 = all killed)
Settings in all cases: 10 µM unless noted
[1] = test system: SK-MEL-2 melanoma
[2] = test system: SN12C renal
[3] = test system: UO-31 renal
[4] = test system: TK-10 renal
[5] = test system: ACHN renal
[6] = test system: A498 renal
[7] = test system: CCRF-CEM leukemia
[8] = test system: MOLT-4 leukemia
[9] = test system: SR leukemia
[10] = test system: EKVX NSCLC

| Compound | growth [1] | growth [2] | growth [3] | growth [4] | growth [5] | growth [6] | growth [7] | growth [8] | growth [9] | growth [10] |
| --- | --- | --- | --- | --- | --- | --- | --- | --- | --- | --- |
| CCCNc1nc(C)[nH]c(=O)c1S | 95.6% | 186% | 90.8% | 135% | 94.7% | 180% | 106% | 96.3% | 101% |  |
| CC(=O)Oc1c2c(nc3c1c1ccccc1n3Cc1ccccc1)-c1ccccc1C2 | 71.4% | 85.8% | 58.2% | 114% | 85.7% | 82% | 91.5% | 72.6% |  |  |
| CCCn1c2cc(OCc3cn(-c4ccc(Br)cc4)nn3)ccc2c2ccnc(C)c21 | 70.6% | 17.5% | 23.4% | 85.9% | 17.4% | 77.8% | 13.1% | 45.6% | -15.2% (active) |  |
| N#CC1(C#N)C2=C(CCCC2)NC(c2c(F)cccc2Cl)C1(C#N)C#N (configuration not stated) | 37.6% | 72.1% | 70% | 99.8% | 84% | 51.3% | 36.1% | 43.5% | 30.1% |  |
| Cc1ccc(CS/C(=C\c2ccc([N+](=O)[O-])cc2)C(=O)c2ccc(F)cc2)cc1 | 74.5% | 45.9% | 46.7% | 91.7% | 60.1% | 89.4% | 5.04% (active) | 3.17% (active) | 0.11% (active) |  |
| CC(/C=C/c1ccccc1)=N/NC(=O)c1ccncc1 | 106% | 99.8% | 89% | 105% |  | 95% | 92.5% | 92.2% | 88.9% |  |
| Cc1nc2sc(C(=O)Nc3cccc4ccccc34)c(N)c2cc1C(C)O (configuration not stated) | 36.5% |  | 48.6% | 75.2% | 42.8% | 24.2% | 9.13% (active) | 13.3% | 12.3% |  |
| O=C(Nc1cccc(-c2cccc(F)c2)c1)C1CCN(Cc2cccc3cccnc23)CC1 | 63.1% | 74.2% | 35.8% | 60.1% | 65.5% | 55.3% | 57.2% | 17.6% | -32.7% (active) |  |
| CC[C@]12C=CCN3CC[C@@]4(c5cc(NC(=O)CCC(=O)O[C@H]6CC[C@H]7[C@@H]8CC[C@H]9CC(=O)CC[C@]9(C)[C@H]8CC[C@]67C)c(OC)cc5N(C)[C@H]4[C@@](O)(C(=O)OC)[C@@H]1OC(C)=O)[C@@H]32 | 77.1% | 71.2% | 51.3% | 90.5% | 87.1% | 66.3% | 9.54% (active) | 17.8% | 24.8% |  |
| CC1(C)CC[C@]2(c3nnc(-c4ccncc4)o3)CC[C@]3(C)C(=CC[C@@H]4[C@@]5(C)CCC(=O)C(C)(C)[C@@H]5CC[C@]43C)[C@@H]2C1 | 96% | 79.7% | 77.5% | 128% | 88.7% | 106% | 75.5% | 52% | 63.7% |  |
| N#Cc1c(NC(=O)c2cccs2)[n+]([O-])c2cc(C(F)(F)F)ccc2[n+]1[O-] | 55.8% | 108% | 80.5% | 104% | 102% | 123% | 94.7% |  | 79.8% |  |
| CC1(C)[C@@H](O)CC[C@]2(C)[C@H]3CC[C@@H]4[C@H]5[C@H](c6cn(-c7ccccc7)nn6)CC[C@]5(CO)CC[C@@]4(C)[C@]3(C)CC[C@@H]12 |  | 90% | 79.9% | 98.4% | 84.4% | 87.6% | 94.4% | 67.7% |  | 88% |
| COC(=O)CCc1cc(O)c2c(c1)[C@@H](C(=O)OC)[C@H](c1ccc(O)c(O)c1)O2 | 47.8% | 95.1% | 67.7% | 90.6% | 98.2% | 98% | 53.6% | 47.7% | 36% |  |
| Cc1cc(C)c(NC(=O)c2sc3nc4c(cc3c2N)CCCCCC4)c(C)c1 | 34.6% | 68.3% | 67.3% | 74.2% | 72.4% | 19.9% | 32.8% |  | 23.3% |  |
| COC(=O)c1cc2c3c(cc(O)c2[nH]1)N(C(=O)C1Cc2cc(OC)c(OC)c(OC)c2N1)CC3CCl (configuration not stated) | -43% (active) | -88.9% (active) | -97.8% (active) | -89.5% (active) | -56.1% (active) | -42.8% (active) | 5.91% (active) | -11.7% (active) | 8.12% (active) |  |
| O=C1C(Cl)=C(NCCCN(CCCNC2=C(Cl)C(=O)c3ccccc3C2=O)C2=C(Cl)C(=O)c3ccccc3C2=O)C(=O)c2ccccc21 | 79.4% | 4.16% (active) | 58.1% | 146% | 74.6% | 100% | 34.6% | 31.6% | 2.55% (active) |  |
| CC1(c2ccccc2Cl)NC(=O)NC1=O (configuration not stated) | 95.6% | 105% | 94% | 90% | 108% | 94.9% | 101% | 94.5% | 98.5% |  |
| O=C(Nc1ccc(S(=O)(=O)NC2CCCCCC2)cc1)C(c1ccccc1)S(=O)(=O)c1ccc(F)cc1 (configuration not stated) |  | 12.6% | -44.2% (active) | 6.92% (active) | 0.641% (active) | -33.2% (active) | 4.59% (active) | 6.98% (active) |  | 5.65% (active) |
| COc1ccc(Cl)c([N+](=O)[O-])c1 | 104% | 99% | 90.6% | 95.8% | 107% | 113% | 109% | 95.2% | 93.1% |  |
| Cc1cccc(C)c1NC(=O)CN(CC(C)C)CC(O)COc1ccccc1 (configuration not stated) | 93.8% | 104% | 85.8% | 96.9% | 104% | 63.8% | 96.9% | 88.2% | 92.1% |  |
| O=c1[nH]nc(-c2ccc(Br)cc2)c2sc(NC(=S)Nc3ccc(Cl)cc3)nc12 | 101% | 109% | 89.2% | 123% | 102% | 100% | 98.4% | 105% | 106% |  |
| CCCCCCCCCCCCCC1=NCC[N+]1(CCO)Cc1ccccc1 (configuration not stated) | -61.7% (active) | -84.3% (active) | -86.1% (active) | -85.4% (active) | -98% (active) | 54.2% | -49.5% (active) | -58.1% (active) | -50.7% (active) |  |
| COc1ccc2c(c1)Oc1nc(N)c(C#N)c(N)c1C2Sc1ccc(O)cc1 (configuration not stated) | 87.5% | 89.4% | 68.3% | 98.5% | 94.2% | 91.4% | 16.5% | 34.7% | 13.7% |  |
| O=C(Nc1nc(-c2ccccc2Cl)cs1)c1cc(-c2ccc(Br)cc2)nc2ccccc12 | 26.6% | 69.9% | 42% | 49.4% | 49.7% | 22.6% | 44.9% | 37.2% | 53% |  |
| O=C1NC(SCc2ccc(F)cc2)=N/C1=C/c1cccc(OCc2ccc(Cl)cc2)c1 | 99.4% | 22.1% | -38.2% (active) | -5.9% (active) | -53.7% (active) | -5.28% (active) | 54.8% | 51.2% | 20.6% |  |
| COc1ccc(-c2nnc(N3CCN(C(=O)CN4CCN(c5ccc(OC)cc5)CC4)CC3)nc2-c2ccc(OC)cc2)cc1 |  | -72.7% (active) | -64.4% (active) | 28.6% | 54.6% | 98.1% | -50.7% (active) |  | -54.2% (active) | 41.5% |
| C=C(C)[C@@H]1CC[C@]2(C(=O)NCCCO)CC[C@]3(C)[C@H](CC[C@@H]4[C@@]5(C)CCCNC(C)(C)[C@@H]5CC[C@]43C)[C@@H]12 |  | 70.9% | 56.1% | 91.2% | 89.5% | 95.8% | 60.4% |  | -19.5% (active) | 77.5% |
| COc1cc(NC(=O)c2cc(O)c(C/C=C(\C)CCC=C(C)C)c(O)c2)cc2c1O[C@]1(C)CC[C@@H](O)C(C)(C)[C@H]1C2 |  | 20.5% | -21.5% (active) | 56.1% | 4.47% (active) | -29.2% (active) | 6.24% (active) | 0.564% (active) | -1.71% (active) | 26.1% |
| Cc1ccc(C2=N[C@H]3CCC[C@@H]3N(c3ccccc3)C(C(Cl)Cl)=N2)cc1 |  | 107% | 81.9% | 100% | 98% | 112% | 96.4% | 94.3% | 95.8% | 98.4% |
